Our source for the inhibition values is PubChem BioAssay AID501 (PCMD, 2006).

The term inhibition denotes the drop in the measured response relative to a control, in per cent.

Among all 62,000 compounds or so, about 35 (0.06%) were called active. No stated cut-off is given here; in the data, active means inhibition above about 32% (passing the limit was not always enough); inconclusive means no clear call, values can overlap the other calls. The list comes from a sample in which actives are over-represented; it also holds similar structures and randomly drawn compounds.

The assay deals with Cathepsin S (Homo sapiens) (UniProt P25774). Put plainly: inhibitors of human cathepsin S, biochemical, compound mixtures (AID 501).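 Further: 0% = enzyme without compound and 100% = blank without enzyme.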 The conditions noted are these: recombinant cathepsin S, AMC dipeptide fluorescence, pooled mixtures; hits give high values;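 tested at 5 µM per compound within 10-compound mixtures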.
Cathepsin S (Homo sapiens), sequence (P25774 115-331 limits assumed): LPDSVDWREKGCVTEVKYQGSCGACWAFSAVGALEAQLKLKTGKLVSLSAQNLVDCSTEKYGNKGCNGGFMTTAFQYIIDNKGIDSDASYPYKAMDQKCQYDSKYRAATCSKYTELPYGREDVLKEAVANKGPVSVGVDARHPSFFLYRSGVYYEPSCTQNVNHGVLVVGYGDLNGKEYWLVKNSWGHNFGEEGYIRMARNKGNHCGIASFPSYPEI
For the compound `O=c1cc(CO)oc(CN2CCC(Cc3ccccc3)CC2)c1O`, the inhibition was 4.81% (inactive).

With `CC(=O)Nc1cc2ccc(OC(C)=O)cc2oc1=O`, the inhibition was -31.5% (inactive).

In the case of `NC(=O)c1ccsc1NC(=O)c1ccco1`, the inhibition is 7.91% (inactive).

Consider `CCOC(=O)C1CCCN(C(=O)Cn2ncc3c(=O)oc4ccc(C)cc4c32)C1` (centres undefined), for which the inhibition is 7.33% (inactive).

In the case of `Cc1ccc(C(=O)NCC2CCCO2)o1` (centres undefined), the inhibition was 0.56% (inactive).

For the compound `O=S(=O)(NCCNS(=O)(=O)c1ccccc1)c1ccccc1`, the inhibition is -7.43% (inactive).

Turning to `Cc1cc(Nc2cccc(C)c2C)n2ncnc2n1`, the inhibition was -1.92% (inactive).

As for `CCOC(=O)c1c(C)[nH]c(C)c1C(=O)CSc1nc(N)cc(N)n1`, the inhibition is 5.32% (inactive).

On to `Cc1ccsc1CNn1cnnc1SCc1ccccc1F`, for which the inhibition is -4.25% (inactive).

Turning to `Fc1ccc2[nH]c3c(N4CCN(Cc5ccc6c(c5)OCO6)CC4)ncnc3c2c1`, the inhibition was -6.06% (inactive).

In the case of `O=C(C1CCN(c2nnc(-n3cccc3)s2)CC1)N1CCc2ccccc2C1`, the inhibition is 4.27% (inactive).

On to `O=C(c1ccc(S(=O)(=O)N2CCOCC2)cc1)N1CCN(c2ccccc2)CC1`, for which the inhibition is -24.7% (inactive).

On to `COc1cccc(-c2nc3n(n2)C(c2ccccc2Cl)C(C(N)=O)=C(C)N3)c1` (centres undefined), for which the inhibition was -4.19% (inactive).

Take `COc1ccccc1C(=O)N1CCN=C1SCc1cccnc1`: the inhibition is 3.41% (inactive).

With `Cn1c(=O)cc(SCC(=O)N2CCCC2)c2cc(Cl)ccc21`, the inhibition is 1.36% (inactive).

For the compound `CCOc1ccc(OCC)c(NC(=O)CN(C)S(=O)(=O)c2cccc3nsnc23)c1`, the inhibition is -22.2% (inactive).

As to `CCc1cc(=O)oc2cc(C)cc(OC(C)C(=O)O)c12` (centres undefined), the inhibition is -5.16% (inactive).

Take `CC(NC(=O)CN1CCN(Cc2ccc(Cl)cc2)C1=O)c1ccc2c(c1)OCCO2` (centres undefined): the inhibition was 55.3% (inactive).

`COC(=O)c1ccc(NC(=O)CN(c2ccc(C)cc2)S(=O)(=O)c2c(C)n[nH]c2C)cc1`: the inhibition is -7.46% (inactive).

As to `O=C(O)C1CC=CCC1C(=O)NCCc1ccccc1` (centres undefined), the inhibition is -14.2% (inactive).

`O=C(NCc1ccccn1)Nc1ccc(F)cc1`: the inhibition is 17.6% (inactive).

With `CCOC(=O)c1c(C)c(C(=O)NCCc2ccc(S(N)(=O)=O)cc2)c(C)n1CC`, the inhibition was -0.765% (inactive).

Turning to `NC(=O)Cn1c(=O)oc2ccccc21`, the inhibition is 0.705% (inactive).

For the compound `N#Cc1nc(N)nc(N(c2ccccc2)c2ccccc2)n1`, the inhibition was 49.2% (active).

Regarding `O=C(O)C1C2C=CC(C2)C1C(=O)N1CCN(CCO)CC1` (centres undefined), the inhibition was 3.18% (inactive).

With `CC(CNC(=O)c1ccc(Br)o1)NC(=O)c1ccc(Br)o1` (centres undefined), the inhibition is 6.17% (inactive).

For `Nc1nnc(C2CCCC2)s1`, the inhibition was 14.3% (inactive).

With `CCN(CCCCOC(=O)c1ccc(OC)c(OC)c1)C(C)Cc1ccc(OC)cc1` (centres undefined), the inhibition is 14.3% (inactive).

Turning to `CCN(CC)S(=O)(=O)c1ccc2nc(CSc3nnnn3-c3ccc(O)cc3)[nH]c2c1`, the inhibition was -6.33% (inactive).

For `O=C(NCCCN1CCN(Cc2ccccc2)CC1)C1CCN(S(=O)(=O)N2CCCC2)CC1`, the inhibition was 17.9% (inactive).

Turning to `CSCC[C@H](NC(=O)NCCc1ccc(F)cc1)C(=O)O`, the inhibition is -4.51% (inactive).

As for `CC(CCc1ccccc1)NC(=O)c1ccc(Br)o1` (centres undefined), the inhibition is -7.32% (inactive).

Regarding `Cc1cc(C)nc(SCc2ccccc2C#N)n1`, the inhibition was -2.31% (inactive).

As to `Cn1c(=NC(=O)CSCC(=O)N2CCOCC2)sc2ccccc21`, the inhibition was 14.7% (inactive).

With `COc1ccc(-c2cc3n(n2)CCc2nc4ccccc4n2-3)cc1`, the inhibition is -5.35% (inactive).

For the compound `Cn1cnc2c1c(=O)n(Cc1c(Cl)cccc1Cl)c(=O)n2C`, the inhibition was -2.21% (inactive).

Take `CCOC(=O)N1CCC(NC(=O)CCc2cn(C)c3ccccc23)CC1`: the inhibition was -4.61% (inactive).

With `CSc1sc(C)cc1C1C(C#N)=C(N)N(c2cccnc2)C2=C1C(=O)CCC2` (centres undefined), the inhibition is 1.56% (inactive).

Regarding `CCOC(=O)C1(c2ccccc2)NC(c2ccc(N(C)C)cc2)C2C(=O)N(C)C(=O)C21` (centres undefined), the inhibition is 12.2% (inactive).

As to `CC(NC(=O)c1ccco1)C(=O)Nc1nc(-c2ccccn2)cs1` (centres undefined), the inhibition was 12% (inactive).

Turning to `COc1ccc(C(=O)Cn2nnc(-c3ccc(N4CCOCC4)cc3)n2)cc1OC`, the inhibition was 8.22% (inactive).

Regarding `O=C(Nc1cccnc1)c1noc2c1CCCCC2`, the inhibition is 10.9% (inactive).

Regarding `COc1ccc(-n2ncc3c(N4CCc5ccccc54)ncnc32)cc1`, the inhibition is -6.55% (inactive).

For the compound `Cn1c(=O)c(C(=O)Nc2ncccn2)c(O)c2ccccc21`, the inhibition was -4.57% (inactive).

Turning to `O=C(NC(c1ccccc1)c1ccccc1)N1CCN(CCO)CC1`, the inhibition is 10.9% (inactive).

With `Cc1cccc(N2CCN(C(=O)C3CCN(S(=O)(=O)c4cnc[nH]4)CC3)CC2)c1C`, the inhibition is -2.09% (inactive).

In the case of `CCc1ccccc1NC(=O)c1cccs1`, the inhibition is 8.09% (inactive).

`COC(=O)c1[nH]c2cccc(C)c2c1NC(=O)CN1CCCc2ccccc21`: the inhibition was 51.2% (active).

As to `Cc1noc(NS(=O)(=O)c2ccc(N3CC(O)=C(c4ccccc4)C3=N)cc2)c1C`, the inhibition was -12.9% (inactive).

With `CC(=O)NCCc1ccc(S(=O)(=O)N(C)C2CCS(=O)(=O)C2)cc1` (centres undefined), the inhibition was 30% (inactive).

In the case of `CC1(C)CC(CCC(=O)Nc2ccccc2Cl)C(=O)O1` (centres undefined), the inhibition was -3.38% (inactive).

`C=CCN1C(=O)C(O)(CC(=O)c2ccc(Cl)cc2)c2ccccc21` (centres undefined): the inhibition was -18% (inactive).

As for `O=C(CC(NS(=O)(=O)c1ccc(Cl)cc1)c1ccco1)NC1CCCC1` (centres undefined), the inhibition was -2.72% (inactive).

On to `O=C(CN(c1ccc2c(c1)OCCO2)S(=O)(=O)c1ccccc1)Nc1ccc2c(c1)OCO2`, for which the inhibition was 8.94% (inactive).

`COc1ccc(N(CC(=O)NC(C)(C)C)C(=O)c2ccco2)cc1`: the inhibition is 10.2% (inactive).

For the compound `CCn1cc(C(=O)N2CCN(Cc3ccc4c(c3)OCO4)CC2)c2cc(OC)c(OC)cc2c1=O`, the inhibition was 0.555% (inactive).

Turning to `COc1cc(C(=O)N(Cc2ccc(N(C)C)cc2)C2CCS(=O)(=O)C2)cc(OC)c1OC` (centres undefined), the inhibition was 0.64% (inactive).

As for `Cc1ccccc1N1CC(c2nc3ccccc3[nH]2)CC1=O` (centres undefined), the inhibition is -1.51% (inactive).

Consider `O=C(NCCCN1CCOCC1)c1cc(-c2ccc(Cl)cc2)on1`, for which the inhibition is -0.13% (inactive).

Take `O=C1c2ccccc2C(=O)N1c1ccccc1S(=O)C(F)(F)F` (centres undefined): the inhibition is 16.1% (inactive).

Take `CCOc1ccc(-c2nnc(-c3ccco3)o2)cc1`: the inhibition is -3.01% (inactive).

As to `Cc1cc(C(F)(F)F)nn1-c1nc(-c2ccco2)cc(C(F)(F)F)n1`, the inhibition was 7.66% (inactive).

On to `COc1ccc(-c2csc(N3CCN(Cc4ccc5c(c4)OCO5)CC3)n2)cc1`, for which the inhibition was -3.99% (inactive).

As for `CN1CCN(Cc2c(O)ccc3c2oc(=O)c2ccccc23)CC1`, the inhibition was 6.08% (inactive).

For the compound `CC(C)OCCCNC(=O)CNC(=O)c1cccs1`, the inhibition was 15.3% (inactive).

Consider `CC1(C)Cc2ccccc2-c2nnc(-c3cccc(O)c3)n21`, for which the inhibition is -3.6% (inactive).

As for `Cc1cccc(N2CCN(Cc3c(C)n(C)n(-c4ccccc4)c3=O)CC2)c1C`, the inhibition was -2.31% (inactive).

On to `CC(C)c1ccc(NS(=O)(=O)c2cn(C)c(=O)n(C)c2=O)cc1`, for which the inhibition is -0.575% (inactive).

Regarding `CCCc1nc(-c2ccccc2O)n(-c2ccccc2)n1`, the inhibition is -4.97% (inactive).

For `COc1ccc(CCn2c(NCCCN3CCOCC3)nc3c2c(=O)[nH]c(=O)n3C)cc1`, the inhibition is 5.43% (inactive).

Turning to `CCn1c(=O)cc(OCC(=O)NCCCN2CCN(c3cccc(Cl)c3)CC2)c2ccccc21`, the inhibition was 4.46% (inactive).

With `CCC(=O)NC(=Nc1nc2ccccc2s1)NC(=O)CC`, the inhibition is -2.2% (inactive).

`CN1CCN(CC(O)COCc2ccc3c(c2)OCO3)CC1` (centres undefined): the inhibition is 5.75% (inactive).

Turning to `Cc1ccc(NC(=O)CS(=O)CC(=O)N(c2ccccc2)C(C)C(=O)NC2CCCC2)cc1` (centres undefined), the inhibition is -27.8% (inactive).

In the case of `CCc1cc2c(=O)c(-c3ccon3)c(N)oc2cc1OC`, the inhibition is -1.48% (inactive).

With `CC(C)C[C@H](NC(=O)[C@@H]1O[C@H]1C(=O)O)C(=O)NCCCCN=C(N)N`, the inhibition was 117% (active).

For `Cc1cc(Cl)ccc1N1C(=O)CC(SCCC(=O)O)C1=O` (centres undefined), the inhibition was 1.91% (inactive).

As to `CC(C)n1c(SCC(=O)Nc2ccccc2N2CCCCC2)nc2c1c(=O)n(C)c(=O)n2C`, the inhibition is -0.72% (inactive).

Consider `CCNS(=O)(=O)c1ccc(NC(=O)Nc2cccc(C(F)(F)F)c2)cc1`, for which the inhibition was -6.53% (inactive).

On to `Cc1ccc(-c2nnc(SC(C)C#N)n2N)cc1` (centres undefined), for which the inhibition was -1.33% (inactive).

With `O=C(Cn1cc2c(n1)CCCCC2)NCCN1CCOCC1`, the inhibition is 7.2% (inactive).

With `CC1CCCC(N2CCN(C(=O)c3ccc(F)cc3)CC2)C1` (centres undefined), the inhibition is -4.6% (inactive).

On to `Cc1nnc(N(Cc2ccco2)C(=O)c2ccno2)s1`, for which the inhibition is -4.35% (inactive).

`CCN(CC)C(=O)CSc1nnc(-c2ccc(S(=O)(=O)NCc3ccccc3Cl)cc2)o1`: the inhibition was 6.42% (inactive).

For the compound `CC(C)N1C(=O)C2C(C(=O)NC3CCCCC3)C3C=CC2(O3)C1C(=O)NC1CCCC1` (centres undefined), the inhibition is -8.37% (inactive).

Turning to `COc1ccccc1NC(=O)CSc1nnc(Cn2nnc(-c3ccccc3)n2)n1-c1ccccc1`, the inhibition was -0.79% (inactive).

In the case of `CCOC(=O)C1=C(CC)Nc2ccccc2N=C1NC(=O)c1cccc(S(=O)(=O)N2CCCC2)c1`, the inhibition is -5.2% (inactive).

Consider `C=C(C)Cn1c(N2CCCC2)nc2c1c(=O)[nH]c(=O)n2C`, for which the inhibition is -0.005% (inactive).

On to `CC(=O)Nc1nc(C)c(Cc2ccccc2)c(=O)[nH]1`, for which the inhibition is -3.33% (inactive).

Turning to `CCOc1cc(C(=O)Nc2ncccn2)cc(OCC)c1OCC`, the inhibition is 31.7% (inactive).

As to `COc1ccc(N(C(=O)c2cccnc2)S(=O)(=O)c2ccc3c(c2)n(C)c(=O)n3C)cc1`, the inhibition was -5.68% (inactive).

Take `Cn1c(C(=O)NCCN2CCc3ccccc3C2)cc2c(=O)[nH]c3ccccc3c21`: the inhibition is 45.6% (active).

On to `Cc1ccccc1NC(=O)CNc1ccccc1N1CCCCC1`, for which the inhibition is -4.53% (inactive).

As to `C=CCn1c(SCc2cc(C(=O)OC)c(C)o2)nnc1-c1ccncc1`, the inhibition was -3.76% (inactive).
